This passage reports survival results from PubChem BioAssay AID463173 (ICCB-Longwood Screening Facility, Harvard Medical School, 2010).

Among all 52,000 compounds or so, about 4,300 (8.3%) were called active. The sample holds actives, similar compounds and a random draw of the others, so the mix is not that of the screen. Unmarked numbers belong to inactive results. No stated cut-off is given here; in the data, active means survival mostly below about 52% (no sharp cut-off); inactive means mostly above about 56%.

This experiment concerns DeltatarO mutant. Nature of the experiment: S. aureus survival, RN4220 and DeltatarO strains – OD600, teichoic acid synthesis inhibitors, primary screen (AID 463173). The note with it: S. aureus RN4220 wild type/DeltatarO growth, OD600, 18 h, active compounds read low, screened at 18.75 µg/mL (by protocol).
As for `CC1=C(c2cccc(Cl)c2)S(=O)(=O)NC1=NCc1ccccc1C`, the survival was 99%.

On to `CC(C)NC(=O)c1ccc(-n2c(-c3ccccc3)cc3c2CCCCC3)cc1`, for which the survival was 108%.

`O=c1oc2ccccc2cc1-c1cn2cc(Cc3ccc(F)cc3)sc2n1`: the survival was 128%. For `CCc1nn2c(=O)cc(COC(=O)Cc3ccccc3)nc2s1` the value was 72%.

On to `COc1ccc(NC(=O)c2nnn(Cc3ccc(Br)cc3F)c2N)c(OC)c1`, for which the survival is 68%. For `CCOC(=O)c1cnc2ccc(OCC)cc2c1NCCc1ccc(OC)c(OC)c1` the value was 116%. The value for `CCC1CCCCN1CCCNC(=O)c1[nH]c2ccccc2c1Sc1ccc(Cl)cc1` (configuration not stated) was -1% (active); that for `CCOC(=O)c1ccccc1NC(=O)Cn1c(=O)n(Cc2ccccc2)c(=O)c2c(C)c(C)sc21` was 84% (active).

Take `COc1ccc(OC)c(NC(=O)N2CC3CCCN3c3ccccc32)c1` (configuration not stated): the survival was 89%. For the compound `CC1CCC(NC(=O)c2ccc3c(c2)N(Cc2ccccc2)C(=O)c2ccccc2S3(=O)=O)CC1` (configuration not stated), the survival is 115%. Regarding `CCCCSc1nnc2c(n1)OC(c1ccc(Br)s1)Nc1ccccc1-2` (configuration not stated), the survival is 10% (active). The value for `Cc1cccc(Cn2c(=O)n(CCc3ccccc3)c(=O)c3c(C)c(C)sc32)c1` was 111%. The value for `Cc1cccc(C(=O)OCc2cc(=O)n3ccsc3n2)c1` was 84%; that for `CCOC(=O)c1c(C)sc(-c2c(-c3cccc(Cl)c3)[nH]c3c2c(=O)n(C)c(=O)n3C)c1O` was 113%. Regarding `COc1ccc(OC)c(CCNC(=O)c2cc3c(-c4ccccc4F)nn(C)c3s2)c1`, the survival was 54%. For `Cc1ccc(Cl)c2c1N[C@@H](c1ccc(C(=O)O)cc1)[C@H]1CC=C[C@@H]21` the value was -10% (active). `COCCCNC(=O)c1ccc(-n2c(-c3ccccc3)cc3c2CCCCC3)cc1`: the survival was 39% (active). Turning to `CC(C)CCn1c(=O)c2sccc2n2c(CCCC(=O)NC(C)c3ccccc3)nnc12` (configuration not stated), the survival is 88%.

Turning to `COc1ccc(CCN(Cc2nc3ccccc3c(=O)[nH]2)C(=O)C(C)C)cc1`, the survival is 101%. Turning to `N#Cc1c(N)nc(SCc2ccccc2)c(C#N)c1-c1cccs1`, the survival is 49%. `O=C(NCCS(=O)(=O)N1CCN(c2ccccc2F)CC1)c1cc(=O)c2ccccc2o1`: the survival is 71%. Consider `Cc1cccc(NC(=O)CSc2ncc3c(n2)-c2ccccc2N(Cc2ccc(F)cc2)S3(=O)=O)c1C`, for which the survival is 68%. The value for `Cc1ccc(Cl)cc1NC(=O)Nc1cccc(OCc2cc(=O)n3ccccc3n2)c1` was 72%. Regarding `COc1ccc(OCc2ccc(-c3nc(C#N)c(N4CCC(C(N)=O)CC4)o3)o2)cc1`, the survival was 72%. As to `COc1cc(-c2noc(CSc3nc(-c4ccc(F)cc4)cc(=O)[nH]3)n2)cc(OC)c1OC`, the survival is 69%. Consider `CCN(CC)c1cc(C)c2cc(NC(=O)c3cccc(OC)c3)ccc2n1`, for which the survival was 40%. For `Cc1ccccc1OCC(=O)NCC(c1ccc(Cl)cc1)N1CCCCC1` (configuration not stated) the value was 66%.
